HIF-2a inh: HIF-2a reporter inhibitors, primary screen, luminescence, 786-0 RCC cells; 786-0 RCC cells HIF-2a reporter, luciferase luminescence, overnight; inhibition, % at 18.8 µM; 360,000 compounds, 0.72% hits; AID 624352, 2012;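 active = inhibition of the luminescence signal of 40% or more relative to plate controls, in a single-dose primary screen at 18.75 µM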
TRPM1 prom inh: inhibitors of MITF-dependent TRPM1 promoter reporter, primary screen, cell-based, SK-MEL-5, single point, luciferase | SK-MEL-5 TRPM1 promoter luciferase, 24 h | inhibition, % at 12.5 µM | 330,000 compounds, 0.83% hits | AID 488899, 2010;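 active = mean inhibition across replicates of 60% or more, whatever share of single replicates reaches that level; inconclusive = some that reach 60%, reason not given; inactive = mean inhibition across replicates below 60%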
TROY signal inh: inhibitors of TROY-driven NF-kB signaling, primary screen, Q293 LMP1-TROYcd cells, NF-kB luciferase, uHTS; Q293 LMP1-TROYcd NF-kB luciferase reporter, 4 h; inhibition, % at 10 µM; 360,000 compounds, 0.98% hits; AID 1347056, 2019;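 active = compounds whose plate-normalised and pattern-corrected inhibition of the luciferase reporter signal at the single screening dose is 50% or more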
Peg3 promoter: Peg3 promoter-driven luciferase inhibitors, primary screen, cell-based, HeLa, luciferase luminescence | HeLa PEG-Prom luciferase reporter, overnight | inhibition, % at 20 µM | 360,000 compounds, 1.7% hits | AID 588405, 2011;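 active = inhibition of at least 50% at 20 µM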
LMP1 NFkB inh: EBV LMP1-driven NF-kappaB luciferase reporter inhibitors, primary screen, cell-based, luminescence, single point. 350,000 compounds, 0.69% hits. LMP1-induced NF-kappaB luciferase reporter cells. inhibition, % at 12.5 µM; in the data active = inhibition above about 41%; inconclusive = no clear call, values can overlap the other calls;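 also: 0% = neutral control wells and 100% = reference inhibitor control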
TWEAK Fn14 block: inhibitors of TWEAK-Fn14 signaling, primary screen, luciferase reporter cells, uHTS | TWEAK-stimulated Fn14 reporter cells, luciferase luminescence, 8 h | inhibition, % at 10 µM | 360,000 compounds, 2% hits; in the data active = inhibition above about 50%
* = called active by the depositor; i = inactive; ? = inconclusive; / = no result shown. Only some compounds are listed: those with a hit (about 4% of all), similar ones and a draw of the others.

SMILES	HIF-2a inh	TRPM1 prom inh	TROY signal inh	Peg3 promoter	LMP1 NFkB inh	TWEAK Fn14 block
COCCn1c(-c2ccc(SC)cc2)nc2c1c(=O)[nH]c(=O)n2CC(C)C	-17	-38	-28	-60	-11	-6
O=C(C[n+]1ccccc1)N/N=C/c1ccc(Cl)cc1	4	-2	8	13	-8	3
O=C(O)c1nc(NCCc2ccccc2)ncc1Cl	5	-2	-16	-8	-5	10
CN(c1ccccc1)c1ccc(/C=C(/CCC(=O)O)c2nc3ccccc3s2)cc1[N+](=O)[O-]	13	11	57*	57*	5	42
Cc1ccc(-c2csc(NC(=S)NC(=O)/C=C/c3ccco3)n2)cc1	-114	9	-30	4	4	18
N#CC1=C(N)Oc2c(ccc3cccnc23)C1c1ccccc1 (stereo not given)	14	32	-21	22	9	30
CC(C)(S)[C@@H](N)C(=O)O	-3	9	3	11	55*	0
CC(=O)N1CCN(Cc2cc(=O)oc3ccccc23)CC1	14	/	16	12	/	7
CN1CCN(c2ccc(-c3cc(NC=O)c4ncc(-c5ccc(F)cc5)n4c3)cc2)CC1	-87	/	46	7	/	14
CC(C)c1ccc(Nc2ncc3c(n2)CCN(C(=O)Nc2ccc(F)c(Cl)c2)C3)cc1	-39	/	65*	-44	/	78*
CCC1(C(N)=O)CC2C=CC1C2 (stereo not given)	-4	-7	-14	-16	0	28
CC1Cc2ccccc2N1C(=O)CNCCCN(C)C (stereo not given)	7	11	-6	4	4	-7
COc1ccc(-n2cc(-c3ccccc3)[n+]3c2CCCCC3)cc1	8	43	17	3	9	8
C/C(=N\Nc1nc2ccccc2nc1C)c1ccccc1O	-41	-9	29	-33	-3	9
CCOC(=O)c1cc(C)n(-c2ccc(Cl)cc2)c1C	-48	6	-25	-38	-1	7
N#C/C(=C\c1coc2ccc(O)cc2c1=O)C(=O)Nc1nc2ccccc2s1	-53	12	52*	-62	-5	73*
CCc1nc2ccccc2c(=O)n1/N=C/c1ccc(OC)cc1	-51	-13	0	-8	2	-14
CCCC#Cc1ccc2c(c1)O[C@@H](CN(C)Cc1ccc3c(c1)OCO3)[C@H](C)CN([C@@H](C)CO)S2(=O)=O	15	/	2	63*	9	2
Oc1ccc(-c2n[nH]c(=S)n2-c2ccc3c(c2)OCCO3)c(O)c1	-12	-2	-5	34	26	52*
COc1cc(Cn2c3ccc(NC(=S)NCc4ccc(C)cc4)cc3c(=O)n2C)ccc1F	-13	/	58*	-3	/	73*
COc1ccc2c3c(cccc13)C(=O)CC2	33	6	28	40	1	63*
NC(c1csc(NC(=O)Nc2cccc(Cl)c2)n1)c1ccccc1Cl (stereo not given)	-43	/	42	100*	/	63*
Cn1cccc1C(=O)NCCc1ccccc1	-89	6	-10	-170	8	56*
O=C(CCCCCCC(=O)Nc1ccccc1)NO	i	84*	-7	-116	-399	-147
O=C(CC(Nc1ccccc1Cl)C(=O)OCC(=O)c1cccs1)c1ccccc1 (stereo not given)	-85	17	71*	-278	-24	70*
SMILES	HIF-2a inh	TRPM1 prom inh	TROY signal inh	Peg3 promoter	LMP1 NFkB inh	TWEAK Fn14 block
COc1ccc(NS(=O)(=O)c2cccc(C(=O)N3CCCC3)c2)cc1	10	7	-4	58*	2	4
O=C(CCNC(=O)c1ccccc1)Nc1cccnc1	16	10	-2	4	-1	7
COc1cccc(C(C(=O)NC2CCCC2)N(Cc2ccccc2OC)C(=O)c2ccco2)c1 (stereo not given)	15	6	/	7	4	74*
O=C(c1cnc(N2CCN(c3ccccn3)CC2)c2ccccc12)N1CCN(c2cccc(Cl)c2)CC1	5	27	46	46	29	91*
Nc1ccc2c(c1)C(=O)CCC2	2	/	74*	-11	-4	55*
CN(C)CC1CCC/C(=C\c2ccc(OC(=O)/C=C/c3ccc(Cl)c(Cl)c3)cc2)C1=O (stereo not given)	8	2	3	95*	-1	-22
CCN1CCN(C(=O)/C=C/c2ccc(C)o2)CC1	7	23	-23	4	-1	-3
O=C(c1cc2nc(-c3ccccc3)cc(-c3ccccc3)n2n1)N1CCN(C(=O)c2ccco2)CC1	24	7	11	50*	28	39
CC(C)(C)c1ccc(Cn2c(=N)n(CC(O)c3ccco3)c3ccccc32)cc1 (stereo not given)	1	98*	54*	105*	-87	69*
Oc1cccc(C(O)CNCc2ccc(-c3ccccc3)cc2)c1 (stereo not given)	-7	-6	15	41	-5	-4
COc1ccc(N=Cc2ccc[nH]2)cc1	-20	11	63*	-5	-32	87*
O=C(NCCc1ccc(F)cc1)c1coc(=O)c(Br)c1	13	16	-7	48	-20	90*
Fc1ccc(Nc2nc(N3CCOCC3)c3ccccc3n2)cc1	-4	-10	12	11	4	10
COc1cccc(N2CCN(C(=O)CCCCCNc3nc(=S)[nH]c4ccccc34)CC2)c1	0	-4	70*	63*	13	53*
O=C(CC(Nc1ccc(Cl)cc1Cl)C(=O)O)c1ccccc1 (stereo not given)	29	12	87*	16	13	95*
COc1ccc(-c2cn(-c3ccc(OC)cc3)c3[n+]2-c2ccccc2CC3)cc1	4	69*	34	39	29	47
CCCN(CC(=O)Nc1ccccc1C)C(=O)C1CCN(S(=O)(=O)c2ccccc2C(F)(F)F)CC1	6	-1	-3	-2	2	-12
COc1ccccc1-c1csc(NC(=O)c2cc(-c3cccs3)nc3ccccc23)n1	13	6	-1	9	2	5
CC1=C(C#N)c2nc(N)c(C#N)c(C)c2/C1=C\c1ccc(-c2ccccc2C(=O)O)o1	6	7	25	13	30	70*
C[C@@H](NC(=O)[C@@H]1CCCN1C(=O)[C@@H]1CCCN1C(=O)c1ccccc1)c1ccccc1	12	/	-5	/	/	23
CCc1nnc(NC(=O)CN2CCN(Cc3cccc(F)c3)CC2)s1	-1	0	-11	-12	-3	53*

Screening data: PubChem, several laboratories
